Compounds with a hit are over-represented: about 2.3% of the library has one in this group of screens.
AmpC detergent: qHTS Inhibitors of AmpC Beta-Lactamase (assay with detergent); AmpC hydrolysis of nitrocefin, absorbance 480 nm, 0.01% Triton; Potency, µM (top dose mostly 114 µM), hits mostly inhibitors; 370,000 compounds, 0.041% hits; also: nearly all actives have a fitted effect of over 25% in size
Target sequence (P00811 whole entry, looked up): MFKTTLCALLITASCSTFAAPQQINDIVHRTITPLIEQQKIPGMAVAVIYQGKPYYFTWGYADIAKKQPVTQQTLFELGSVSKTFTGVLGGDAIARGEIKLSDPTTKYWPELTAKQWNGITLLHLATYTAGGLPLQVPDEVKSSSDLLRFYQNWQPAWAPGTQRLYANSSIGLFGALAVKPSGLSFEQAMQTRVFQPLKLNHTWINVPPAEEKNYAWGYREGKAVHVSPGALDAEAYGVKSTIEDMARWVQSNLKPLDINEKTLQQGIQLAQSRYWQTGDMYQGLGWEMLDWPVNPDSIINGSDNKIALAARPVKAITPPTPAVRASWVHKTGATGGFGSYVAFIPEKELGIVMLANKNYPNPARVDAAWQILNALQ
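20 mM phosphate pH 7.0 + 0.01% (detergent screen) or 0.0001% Triton X-100; 5.3 nM AmpC reagent; cpd preinc 15 min RT; nitrocefin (800 uM stock) to start; A480 q20 s × 4 min; Activity was normalised to no-enzyme and no-compound control wells.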
AMA1 RON2 block: qHTS for Inhibitors of AMA1-RON; Towards Development of Antimalarial Drug Lead: Primary Screen. AlphaScreen AMA1-biotinylated RON2 peptide binding. Potency, µM (titrated, usually from 58.2 µM), actives largely listed as inhibitors. AID 720542, 2013. 360,000 compounds, 0.2% hits; also: nearly all actives have a fitted effect of over 45% in size
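AMA1 (3D7) with his tag at 25 nM final met compounds first, then biotinylated RON2 peptide at 25 nM; detection used donor plus acceptor beads, 10 µg/mL apiece, read by AlphaScreen after 30 min at room temperature.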
LASV entry inh: qHTS for Inhibitors of binding or entry into cells for Lassa Virus. Potency, µM (series often up to 37.9 µM), most hits filed as inhibitors. 300,000 compounds, 1.2% hits. AID 540256, 2011. Lassa virus pseudotype entry inhibition, cell reporter; calls by dose curve; tested in HEK293 cells; also: nearly all actives have a fitted effect of over 50% in size
AmpC inh no detg: qHTS Inhibitors of AmpC Beta-Lactamase (assay without detergent); Potency, µM (titrated, usually from 57.1 µM), actives largely listed as inhibitors; AID 485341, 2010; 330,000 compounds, 0.52% hits; AmpC nitrocefin hydrolysis, absorbance 480 nm, 0.0001% Triton; also: nearly all actives have a fitted effect of over 20% in size
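AmpC (5.3 nM in the dispensed reagent) in 20 mM phosphate pH 7.0 with 0.01% (detergent screen) or 0.0001% Triton X-100 was preincubated with compounds for 15 min at room temperature. Nitrocefin was then added from an 800 uM solution, and hydrolysis was followed at 480 nm.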
Marburg entry inh: qHTS for inhibitors of binding or entry into cells for Marburg Virus; 300,000 compounds, 1.8% hits; Marburg virus pseudotyped entry inhibition, cell reporter; Potency, µM (highest dose often 37.8 µM), usual class: inhibitors; calls by dose curve; tested in HEK293 cells
A number is an active result; 0 = inactive; ? = inconclusive; - = no result given; [ ] = remark or other dose. Unless noted, calls follow the shape of the dose curve; as a rule, active = well fitted curve in the direction sought with a large enough effect; inconclusive = small, poorly fitted or top-dose-only effect, or another doubt; inactive = no such curve, though single readings can be large; an effect the other way counts as inactive or inconclusive.

SMILES | AmpC detergent | AMA1 RON2 block | LASV entry inh | AmpC inh no detg | Marburg entry inh
CC(=O)C1=C(c2ccccc2)N(C(C)=O)n2c(nnc2C2CCCCC2)S1 | 0 | - | ? | - | -
COc1cc(NC(=O)Cn2nc3c(cc2=O)CC(C)CC3)cc(OC)c1OC (configuration not stated) | 0 | - | 0 | - | -
Cn1c(SCC(=O)N2CCCc3ccccc32)ncc(C(=O)Nc2ccccc2)c1=O | 0 | - | 0 | - | -
O=[N+]([O-])c1ccc(N2CCN(c3cccc(Cl)c3)CC2)cn1 | 0 | 0 | ? | 0 | 8.91µM
CCN(CC)CCCN(C(=O)c1ccco1)c1nc(-c2ccc(C)cc2)cs1 | 0 | 0 | ? | 0 | 8.91µM
Cc1ccc(S(=O)(=O)N2CCCC2CNC(=O)C(=O)Nc2ccc(F)cc2)cc1 (configuration not stated) | 0 | 0 | 5.01µM | 0 | 0
c1ccc(-c2nc(N3CCOCC3)c3ccccc3n2)nc1 | ? | 0 | ? | 0 | ?
CCc1nc(Nc2ccc(N3CCN(C(C)=O)CC3)cc2)c2oc3ccccc3c2n1 | 35µM | 0 | ? | 0 | ?
CN(C(=O)Nc1ccccc1)C1CCS(=O)(=O)C1 (configuration not stated) | 0 | 0 | 0 | 0 | 0
CCCCCCCc1cc2ccccc2c2c(C(=O)OCC)c(C(=O)OCC)c(C(=O)OCC)n12 | - | - | - | - | 0
CCN1/C(=C/C=C/c2oc3ccc(-c4ccccc4)cc3[n+]2CC)Oc2ccc(-c3ccccc3)cc21 | 0 | ? | 4.47µM | 0 | 2.51µM
Cc1nnc(SCc2nnc(-c3ccccc3Br)o2)n1-c1ccccc1 | ? | 0 | 0 | 5.6µM | 0
COC(=O)C(C)Oc1ccc2cc(-c3ccccc3)c(=O)oc2c1 (configuration not stated) | ? | 0 | 0 | 0 | ?
CC(C)OCCCN1C(=O)c2[nH]nc(-c3ccccc3O)c2C1c1ccc(OCc2ccccc2)cc1 (configuration not stated) | 0 | - | ? | - | ?
O=C(OCCNc1nc(-c2ccccc2)nc2ccccc12)c1cccnc1 | 0 | 0 | - | 0 | -
C=CCOC(=O)C(C(C)=O)[C@@H](NC(=O)OC)c1cccs1 (some centres not stated) | - | - | - | - | 0
Cc1ccc(C2=NN(S(=O)(=O)c3ccccc3)C(c3ccco3)C2)cc1 (configuration not stated) | 0 | 0 | - | 0 | -
NNC(=O)Nc1cccc(C(F)(F)F)c1 | 0 | 0 | 0 | 0 | 0
CC1(C)C[C@H]2C=C(C=O)[C@]3(C=O)C[C@]3(C)[C@H]2C1 | 0 | 0 | 3.7µM | 0 | ?
COC(=O)C1=C(N)Oc2cc(C)[nH]c(=O)c2[C@@H]1c1ccncc1 | - | - | - | - | 0
C#CCN1C(=O)CC[C@@]23C1=NC(C(=O)OC)=C(C(=O)OC)[C@@H]2N(Cc1ccccc1)c1ccccc13 | - | - | - | - | 0
Oc1c(CN2CCN(c3ccccn3)CC2)cc(Cl)c2cccnc12 | 0 | ? | 12.6µM | 0 | 7.08µM
CN1C=CC(=C2C(=O)c3ccccc3C2=O)C=C1 | 0 | - | - | 0 | 0
COc1ccccc1OCC(=O)N(Cc1ccco1)Cc1ccccc1F | 0 | - | 0 | - | 0
COc1ccc(NC(=O)COC(=O)CNS(=O)(=O)c2ccccc2)cc1OC | 0 | 0 | 0 | 0 | 0
SMILES | AmpC detergent | AMA1 RON2 block | LASV entry inh | AmpC inh no detg | Marburg entry inh
Cc1ccc(NC(=O)CSc2nc3ccccc3c(=O)n2CCCN2CCCCC2)cc1C | 0 | 0 | 20.6µM | 0 | ?
O=C(c1ccc2nc(Cc3ccccc3F)oc2c1)N1CCCC1 | 0 | 0 | 6.3µM | 0 | ?
Cc1sc(N/N=C/c2cccnc2)nc1-c1ccccc1 | 0 | 0 | 2.9µM | 0 | ?
O=c1c(C(c2ccccc2)c2c(O)sc3ccccc3c2=O)c(O)sc2ccccc12 | 0 | 0 | 0 | 15.8µM | 0
CN(C)c1ccc(CN(Cc2ccco2)C(=O)COc2ccc(F)cc2)cc1 | 0 | - | 5.6µM | - | ?
CC1=C(CC(=O)c2ccc(Cl)cc2)C(=O)c2ccccc2C1=O | 0 | 12µM | 0 | 0 | 0
CC(=O)Nc1sc(/C(C#N)=C/c2ccc(Cl)c(Cl)c2)nc1-c1ccc(C)cc1 | 0 | 0 | 0 | 4.47µM | 0
CN1CCc2cccc3c2[C@H]1Cc1ccc(O)c(O)c1-3 | ? | 10µM | ? | 0 | 0
CCN(CC)c1ccc2nc3ccc(N)cc3[n+](-c3ccccc3)c2c1 | 0 | 20µM | 8.9µM | 0 | ?
Cc1ccc2occ(CC(=O)Nc3ccc(Cl)c(C(F)(F)F)c3)c2c1 | 0 | - | 0 | - | ?
O=C1C(Nc2ccccc2)=C(N2CCCCC2)C(=O)c2ccccc21 | 0 | 0 | 0 | 0 | ?
Cc1ccc(N/C=C/C(=O)c2ccc(C)cc2)cc1 | 0 | 0 | 0 | 0 | ?
COCC(=O)OC1CCn2c1nc1c2C(=O)C(C)=C(NC(C)=O)C1=O (configuration not stated) | - | 0 | 3.2µM | - | ?
O=C(N/N=C/c1ccc(O)cc1O)c1ccc(CN2C(=O)c3cccc4cccc2c34)cc1 | 0 | 0 | 5.2µM | 7.1µM | 3.2µM
CC1NC2(C(=O)N(Cc3ccccc3)c3ccccc32)C2C(=O)N(c3ccccc3)C(=O)C12 (configuration not stated) | ? | 0 | - | 11µM | 0
Cc1ccc(-n2ncc3c(NC4CCCCC4)ncnc32)cc1 | 0 | - | 0 | - | -
CC1CCN(S(=O)(=O)c2ccc3[nH]ccc3c2)CC1 | 0 | - | 0 | - | -
Cc1cccc(CCNC(=O)C2CCN(S(=O)(=O)c3c(C)nn(C)c3C)CC2)c1 | ? | 0 | 0 | 0 | 0
O=C(Cn1ncc2c3ccccc3n(Cc3ccc(F)cc3)c2c1=O)N1CCN(c2ncccn2)CC1 | ? | 0 | ? | 0 | ?
CO/C=C\C=C/c1nnn(-c2ccc(Cl)cc2)n1 | 0 | ? | 0 | 11.2µM | ?
COc1cc(-c2coc3c(C(=O)NCc4ccc(N(C)C)cc4)cccc23)ccc1O | - | 32µM | - | - | -
CCN(CC)CCn1c(=N)n(CC(O)COc2cccc(C)c2)c2ccccc21 (configuration not stated) | 0 | 0 | ? | 0 | ?
CC(CN(C)C)CN1c2ccccc2CCc2ccccc21 (configuration not stated) | 0 | 0 | ? | 0 | 13µM
CCN1CCN(C(=O)c2cc3c(s2)-c2c(C)cccc2OC3)CC1 | 0 | 0 | - | 0 | -
COc1ccc(-c2nnc3n(CCc4ccccc4)c(=O)c4ccccc4n23)c(OC)c1 | 0 | 0[11.6 µM] | ? | 0 | 10µM
Cc1sc(N/N=C/c2ccco2)nc1-c1ccccc1 | 0 | 0 | 21µM | 0 | ?
COc1ccc(/C=N/n2c(C)nc3ccccc3c2=O)cc1 | ? | 0 | 0 | 0 | ?
Cc1ccccc1Nc1oc(-c2ccccc2)nc1-c1ccc(C(F)(F)F)cc1 | - | - | ? | - | 0
O[Si](CCCN1CCCCC1)(c1ccc(F)cc1)C1CCCCC1 (configuration not stated) | 0 | 0 | 5.2µM | 0 | 2.8µM

Screening data: PubChem, National Center for Advancing Translational Sciences (NCATS)
